In PubChem BioAssay:
For part of these data: Entries with a potency or affinity are not part of this list. Calls of active or inactive are those of the source. Unless noted, the rule behind the calls is not given here.

Key:
[1] = molecular target: Cell division control protein 42 homolog (Homo sapiens) (UniProt P60953); test: inhibition of fluorescent GTP binding to constitutively active Cdc42 – biochemical, multiplex bead flow cytometry, Bodipy-FL-GTP, dose response (AID 1333;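 active = fitted half-maximal concentration within the tested dose range, moderate curve steepness, a statistically real signal drop, and little compound fluorescence or tag-binding interference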)
Cell division control protein 42 homolog (Homo sapiens), sequence (P60953 whole entry, looked up): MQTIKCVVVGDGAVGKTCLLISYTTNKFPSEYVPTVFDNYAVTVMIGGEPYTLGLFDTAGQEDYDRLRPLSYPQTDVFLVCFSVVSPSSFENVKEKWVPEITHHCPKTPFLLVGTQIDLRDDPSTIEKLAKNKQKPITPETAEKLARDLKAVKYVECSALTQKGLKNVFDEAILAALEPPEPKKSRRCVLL

[2] = molecular target: Cell division control protein 42 homolog (Homo sapiens) (UniProt P60953); test: inhibition of fluorescent GTP binding to wildtype Cdc42 – biochemical, multiplex bead flow cytometry, Bodipy-FL-GTP, dose response (AID 1334;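 active = fitted half-maximal concentration within the tested range, moderate curve steepness, significant signal drop, and little compound fluorescence or bead-linkage interference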); conditions: bead-based flow cytometry, Bodipy-FL-GTP binding to GST-Cdc42; at 100 µM (top of the series) unless noted
[3] = molecular target: GTPase HRas (Homo sapiens) (UniProt P01112); test: Ras wt fluorescent GTP loading blockade – biochemical, wildtype, multiplex bead flow cytometry, dose response (AID 1335;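 active = fitted half-maximal concentration within 10 nM to 100 µM, steepness 0.5 to 2, significant signal drop, low assay interference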); conditions: bead-based flow cytometry, Bodipy-GTP binding to GST-Ras; at 100 µM (top of the series) unless noted
GTPase HRas (Homo sapiens), sequence (P01112 whole entry, looked up): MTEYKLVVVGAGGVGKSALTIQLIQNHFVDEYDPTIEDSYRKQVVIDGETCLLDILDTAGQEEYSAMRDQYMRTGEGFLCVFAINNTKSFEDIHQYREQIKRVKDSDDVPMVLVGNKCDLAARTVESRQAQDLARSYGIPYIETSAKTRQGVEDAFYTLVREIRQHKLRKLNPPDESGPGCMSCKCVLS

[4] = test system: Ras-related protein Rab-7a (dog), GTP binding; test: blockers of fluorescent GTP binding to Rab7 – biochemical, wildtype, multiplex bead flow cytometry, dose response (AID 1336)
[5] = molecular target: Ras-related C3 botulinum toxin substrate 1 (Homo sapiens) (UniProt P63000); test: inhibition of wildtype Rac1 nucleotide loading – biochemical, multiplex bead flow cytometry, dose response (AID 1340;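 active = dose curve with midpoint inside tested range, moderate steepness, plateau gap beyond fit error, low compound glow and bead-link interference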); conditions: GST-Rac1 beads, Bodipy-FL-GTP binding; at 100 µM (top of the series) unless noted
[6] = molecular target: GTPase HRas (Homo sapiens) (UniProt P01112); test: blockade of GTP loading onto mutant Ras – biochemical, activated mutant, multiplex bead flow cytometry, dose response (AID 1341;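 active = dose-response curve with midpoint inside the tested range, moderate steepness, significant amplitude and little compound fluorescence or bead-attachment interference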;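 note: GST-tagged constitutively activated Ras mutant immobilized on beads and multiplexed with other GTPases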)

SMILES	outcome [1]	fluorescence, percent of control (lower = inhibition) [2]	GTP binding, percent of control [3]	outcome [4]	GTP binding signal, raw median fluorescence (lower = inhibition) (MCF (arbitrary fluorescence units)) [5]	outcome [6]
O=c1c2ccccc2nc2c3ccccc3c(NCc3ccccn3)nn12	inactive	33.4%	68.8%	inactive	167	inactive
Cn1c(=O)c2c(ncn2CC(O)CNc2cccc(Cl)c2)n(C)c1=O (stereo unspecified)	inactive	47.1%	101%	inactive	363	inactive
COc1ccc(-c2cc(-c3ccc(O)cc3)nc(N)c2C#N)cc1OC	inactive	32.2%	77.1%	inactive	184	inactive
O=C(COC(=O)/C=C/c1cccc([N+](=O)[O-])c1)NCc1ccc2c(c1)OCO2	inactive	34.8%	82.9%	inactive	254	inactive
CCCCCCOc1ccc(C#CC(=O)c2ccc([N+](=O)[O-])cc2)cc1	inactive	54.3%	199%	inactive	56.6	inactive
Cc1ccc(Sc2ncccc2C(=O)O)c(C)c1	inactive	78%	78.1%	inactive	309	inactive
NC(=O)NOCc1ncc(C(F)(F)F)cc1Cl	inactive	36.2%	81.2%	inactive	274	inactive
O=[N+]([O-])c1cc(Br)c(O)c(C=Nc2ccc(N3CCOCC3)cc2)c1	inactive	30.7%	79.8%	inactive	218	inactive
COc1ccc(N=C2S/C(=C\c3ccc(N4CCOCC4)o3)C(=O)N2CCc2c[nH]c3ccccc23)cc1	inactive	133%	212%	inactive	210	inactive
Cn1ncc(C(N)=O)c1NC(=S)NC(=O)c1ccc(Br)o1	inactive	36.5%	76.4%	inactive	170	inactive
CN(/N=C/c1ccncc1)C1=NS(=O)(=O)c2ccccc21	inactive	53.9%	32.4%	inactive	181	inactive
CNc1ncc(C(=O)c2ccc(Br)cc2)s1	inactive	37.3%	85.2%	inactive	277	inactive
CC1CCCN(c2ccc3nc4ccccc4c(=O)n3n2)C1 (stereo unspecified)	inactive	33.3%	74.6%	inactive	179	inactive
O=C(Cn1nc(-c2ccccc2)c2ccccc2c1=O)Nc1ccccn1	inactive	45.6%	58.1%	inactive	194	inactive
COc1ccc(OCC(=O)Nc2nonc2NC(=O)COc2ccc(OC)cc2)cc1	inactive	38.2%	79.5%	inactive	234	inactive
Cc1ccc(Nc2nc(-c3c(C)nc4ncccn34)cs2)cc1	inactive	29.8%	43.7%	inactive	103	inactive
